High-throughput results as filed in PubChem BioAssay.
m5-HT2A agonist – agonists of mouse serotonin 5-HT2A receptor (HTR2A); P35363; CHO-K1 mHTR2A beta-arrestin complementation, luminescence; percent of 30 µM serotonin response; activation, % at 7.6 µM; actives 0.66% (n = 360,000); AID 624169;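 active = activation above a run cutoff, the mean activation of all tested compounds plus 3 SD, cut at about 14% in these data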
TLR9-MyD88 block – TLR9-MyD88 interaction inhibition; Q9NR96+Q99836; CHO BLA complementation TLR9-MyD88, CCF4 FRET ratio; inhibition, % at 4.98 µM; actives 0.21% (n = 340,000);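 active = inhibition above the mean over all tested compounds plus 3 SD, cut at about 21% in these data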
Target sequence (Q99836 whole entry, looked up): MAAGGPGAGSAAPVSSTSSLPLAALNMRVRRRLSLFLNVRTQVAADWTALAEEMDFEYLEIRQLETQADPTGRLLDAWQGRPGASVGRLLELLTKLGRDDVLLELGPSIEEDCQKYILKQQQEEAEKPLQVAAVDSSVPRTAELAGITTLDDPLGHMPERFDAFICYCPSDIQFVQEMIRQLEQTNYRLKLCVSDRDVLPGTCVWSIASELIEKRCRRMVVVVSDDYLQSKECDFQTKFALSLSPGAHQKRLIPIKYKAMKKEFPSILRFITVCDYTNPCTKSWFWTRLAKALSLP
Target sequence (Q9NR96 whole entry, looked up): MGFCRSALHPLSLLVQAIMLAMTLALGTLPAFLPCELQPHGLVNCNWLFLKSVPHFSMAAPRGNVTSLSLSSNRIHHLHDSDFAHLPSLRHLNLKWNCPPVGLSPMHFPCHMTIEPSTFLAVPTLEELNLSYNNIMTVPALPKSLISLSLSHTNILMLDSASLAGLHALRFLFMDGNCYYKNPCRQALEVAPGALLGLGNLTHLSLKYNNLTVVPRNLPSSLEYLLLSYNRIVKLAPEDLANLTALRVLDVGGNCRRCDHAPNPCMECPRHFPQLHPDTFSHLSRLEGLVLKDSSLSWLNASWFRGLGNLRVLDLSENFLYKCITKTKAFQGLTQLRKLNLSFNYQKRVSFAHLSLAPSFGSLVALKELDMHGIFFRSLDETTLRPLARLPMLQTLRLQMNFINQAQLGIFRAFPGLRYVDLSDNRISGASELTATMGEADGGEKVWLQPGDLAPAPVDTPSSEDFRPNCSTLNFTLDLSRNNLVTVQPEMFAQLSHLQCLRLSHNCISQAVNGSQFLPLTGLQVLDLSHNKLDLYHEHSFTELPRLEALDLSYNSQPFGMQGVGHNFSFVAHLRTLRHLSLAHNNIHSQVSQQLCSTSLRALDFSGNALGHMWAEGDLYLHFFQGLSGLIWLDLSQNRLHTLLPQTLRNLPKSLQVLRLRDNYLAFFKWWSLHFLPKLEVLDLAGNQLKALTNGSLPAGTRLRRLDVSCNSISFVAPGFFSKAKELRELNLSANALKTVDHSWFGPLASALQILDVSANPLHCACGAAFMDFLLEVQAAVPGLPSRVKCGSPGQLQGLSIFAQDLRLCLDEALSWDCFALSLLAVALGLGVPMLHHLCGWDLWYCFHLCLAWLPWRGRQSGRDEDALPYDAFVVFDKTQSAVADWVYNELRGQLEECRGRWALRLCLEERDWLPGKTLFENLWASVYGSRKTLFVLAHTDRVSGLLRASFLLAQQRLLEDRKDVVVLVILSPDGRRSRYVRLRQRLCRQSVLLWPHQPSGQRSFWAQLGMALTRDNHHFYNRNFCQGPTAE
TLR4 MyD88 comp – blocks binding of human TLR4 to MyD88; actives 0.18% (n = 200,000); HeLa CL3-4 TLR4/MyD88 BLA complementation, FRET ratio; inhibition, % at 8.4 µM; AID 861; in the data active = inhibition above about 25%
ANO1 block – inhibitors of mouse TMEM16A calcium-activated chloride channel | Q8BHY3 | HEK293 TMEM16A/YFP iodide influx fluorescence, ionomycin | normalized B-score (activity score, 25-100; higher = stronger inhibition) at 10 µM | actives 1.2% (n = 310,000) | AID 588511;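 active = ratio plate-corrected score three or more library SD toward inhibition, starting fluorescence score within five deviations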;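 also: score derived from kinetic fluorescence span divided by baseline fluorescence per well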
TMEM16A act – activators or potentiators of mouse TMEM16A chloride channel; B-score at 10 µM; HEK293 TMEM16A/YFP-H148Q/I152L, iodide quench fluorescence; hits give low values; AID 623877; actives 0.3% (n = 340,000);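 active = fluorescence-ratio B-score plate-corrected deviation score at least 3 library SD below zero, with starting fluorescence score within 5 deviations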;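 also: channel opened by trigger with iodide after compound preincubation; score built on the fluorescence ratio of max minus min over baseline; more negative score means more quench and so TMEM16A activation or potentiation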
NOD2-RIPK2 inh – blocks binding of human NOD2 to RIPK2 | CHO BLA complementation NOD2-RIPK2, CCF4 ratio | actives 0.38% (n = 360,000) | O43353 | inhibition, % at 4.98 µM | AID 624267; in the data active = inhibition above about 21%
TLR9-MyD88 conf – TLR9-MyD88 interaction inhibition, confirmation | shares compounds with TLR9-MyD88 block | CHO TLR9/MyD88 BLA complementation, CCF4 FRET ratio | inhibition, % at 4.98 µM | actives 51% (n = 680);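 active = mean inhibition across three repeats above about 21% taken from the earlier screen, limit read from the data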;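 also: blue over green emission ratio reports constitutive TLR9 MyD88 association via BLA complementation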
BLA nonselective – counter-screen for TLR9-MyD88 inhibitors: non-selective beta-lactamase inhibitors. shares compounds with TLR9-MyD88 block. CHO-BLA cells, CCF4 FRET ratio, BLA reporter. inhibition, % at 4.98 µM. actives 7% (n = 680). AID 540251;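 active = mean inhibition above a 50% cutoff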;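 also: counterscreen of TLR9-MyD88 hits on CMV-driven BLA in CHO-K1 cells; higher means less blue over green ratio so more BLA blockade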
TLR9 CHO cytotox – CHO cell toxicity counter-screen for TLR9-MyD88 inhibitors; shares compounds with TLR9-MyD88 block; TLR9-MyD88 CHO cells cytotoxicity, luminescence; inhibition, % at 4.98 µM; actives 39% (n = 680); AID 588336; in the data active = inhibition above about 11%
Large screens that a line does not name were inactive (follow-up assays come after a bar, where shown). Shown are actives, neighbours in structure and some others; about 2.4% of the full set was active somewhere.

CC1=Nc2ccccc2/C1=C/c1sc(=N)n(-c2nccs2)c1O	none
C#CCOCCOCCOCCNc1nc(N2CCN(C(=O)CCCCCCCCCCNC(=O)[C@H](CCCCN)n3cc(C[C@@H](C)CC)nn3)CC2)nc(N2CCN(C(=O)CCCCCCCCCCNC(=O)[C@H](CCCCN)n3cc(C[C@@H](C)CC)nn3)CC2)n1	TLR9-MyD88 block 52, ANO1 block 25, TMEM16A act -22, NOD2-RIPK2 inh 35 (no result: TLR4 MyD88 comp) | TLR9-MyD88 conf 29 | BLA nonselective inactive | TLR9 CHO cytotox 43
COc1cc(CN(C)C(C)C(=O)Nc2ccc([N+](=O)[O-])cc2Cl)ccc1OC(F)F (configuration not stated)	none
COC(=O)c1c(C)[nH]c(C)c1-c1ccc(C)cc1	none
Cc1ccc(SC(C)C(=O)O/N=C(\N)c2ccncc2)cc1 (configuration not stated)	none (no result: TLR4 MyD88 comp)
COc1cccc(C2=CC(c3ccc(OC)c(OC)c3OC)n3nnnc3N2)c1 (configuration not stated)	TLR9-MyD88 block 22 | TLR9-MyD88 conf inactive | BLA nonselective inactive | TLR9 CHO cytotox inactive
CCc1cc(=O)n2c([nH]c3ccccc32)c1C#N	none
O=[N+]([O-])c1ccc(C=CC=Cc2ccccc2)cc1	TLR9-MyD88 block 25 (no result: TLR4 MyD88 comp, ANO1 block, TMEM16A act) | TLR9-MyD88 conf inactive | BLA nonselective inactive | TLR9 CHO cytotox inactive
CN(C)CC1CC/C(=C\c2ccc(O)cc2)C1=O (configuration not stated)	TLR9-MyD88 block 28, NOD2-RIPK2 inh 65 (no result: TLR4 MyD88 comp, ANO1 block) | TLR9-MyD88 conf 24 | BLA nonselective inactive | TLR9 CHO cytotox 97
CN(C)c1ccc(/C=C(\Cl)c2nc3ccccc3s2)cc1	TLR9-MyD88 block 25 | TLR9-MyD88 conf inactive | BLA nonselective inactive | TLR9 CHO cytotox inactive
CSc1ccccc1NC(=O)Nc1cccc(F)c1	none
FC(F)(F)c1cccc(NC(=S)NCC(c2cccnc2)N2CCOCC2)c1 (configuration not stated)	none
CCn1nc(NC(=O)c2cccnc2)c2cc3cccc(C)c3nc21	TLR9-MyD88 block 23 | TLR9-MyD88 conf inactive | BLA nonselective inactive | TLR9 CHO cytotox inactive
CC(C)(C)NC(=O)c1cc2c(ccc3ccccc32)oc1=O	none (no result: TLR4 MyD88 comp)
CC(=O)Nc1ccc(S(=O)(=O)NCCC(=O)OCc2ccccc2F)cc1	none (no result: TLR4 MyD88 comp, ANO1 block)
O=C(NCCCl)NNc1c(Cl)cc(Cl)cc1Cl	TLR9-MyD88 block 22 | TLR9-MyD88 conf inactive | BLA nonselective inactive | TLR9 CHO cytotox inactive
Cc1ccc2nc(-c3ccc(NS(C)(=O)=O)cc3)cc(-c3ccccc3)c2c1	none
O=C(Nc1c2c(nn1-c1ccccc1)CS(=O)(=O)C2)c1ccccc1Br	TLR9-MyD88 block 23 (no result: TLR4 MyD88 comp) | TLR9-MyD88 conf inactive | BLA nonselective inactive | TLR9 CHO cytotox inactive
COc1ccc(S(=O)(=O)N2CCCC2C(=O)Nc2ccc(C)cc2)cc1 (configuration not stated)	none
Cc1ccc(S(=O)(=O)C=CS(=O)(=O)c2ccc(C)cc2)cc1	TLR9-MyD88 block 29 (no result: TLR4 MyD88 comp, ANO1 block, TMEM16A act) | TLR9-MyD88 conf 37 | BLA nonselective inactive | TLR9 CHO cytotox 97
CCOC(=O)Cn1cnc2c(cnn2-c2ccc(OC)cc2)c1=O	none (no result: TLR4 MyD88 comp)
Cc1cc(/C=C2\Cc3ccccc3C2=O)c(C)n1-c1ccccc1	TLR9-MyD88 block 21 | TLR9-MyD88 conf inactive | BLA nonselective inactive | TLR9 CHO cytotox inactive
COc1ccccc1C1C=C(c2ccc(Cl)cc2)Nc2nc(N3C(=O)CCC3=O)nn21 (configuration not stated)	TLR9-MyD88 block 47, NOD2-RIPK2 inh 53 | TLR9-MyD88 conf inactive | BLA nonselective inactive | TLR9 CHO cytotox inactive
CSc1ccc(-c2nc(CSCC(=O)NC3CC3)c(C)o2)cc1	none (no result: TLR4 MyD88 comp)
COc1ccc2c(c1)CO[C@@]21O[C@H](CCO)C[C@H](O)[C@H]1O	none (no result: TLR9-MyD88 block, TLR4 MyD88 comp, ANO1 block, TMEM16A act)
Nc1cccc2c1C(=O)N(C(=O)c1ccc(Cl)c(S(=O)(=O)N3CCCCCC3)c1)C2=O	TLR9-MyD88 block 28 | TLR9-MyD88 conf inactive | BLA nonselective inactive | TLR9 CHO cytotox inactive
Cn1c(CNC(=O)CCNC(=O)c2ccccc2)cc(=O)n(C)c1=O	TLR9-MyD88 block 26 (no result: TLR4 MyD88 comp) | TLR9-MyD88 conf inactive | BLA nonselective inactive | TLR9 CHO cytotox inactive
O=C(CN1C(=O)/C(=C/c2ccccc2)SC1=S)NC1CCS(=O)(=O)C1 (configuration not stated)	TLR9-MyD88 block 21 (no result: TLR4 MyD88 comp) | TLR9-MyD88 conf inactive | BLA nonselective inactive | TLR9 CHO cytotox inactive
Cc1nnc(SCc2ccc([N+](=O)[O-])cc2)o1	none
O=C(N/N=C/c1cccc2ccccc12)c1cc2ccccc2o1	TLR9-MyD88 block 23 (no result: TLR4 MyD88 comp, ANO1 block) | TLR9-MyD88 conf inactive | BLA nonselective inactive | TLR9 CHO cytotox inactive
Cc1ccc(S(=O)(=O)N(C)C[C@@H]2Oc3c(NC(=O)C4CC4)cccc3C(=O)N([C@@H](C)CO)C[C@@H]2C)cc1	none (no result: TLR4 MyD88 comp, ANO1 block, TMEM16A act)
CC(C)NC(=S)N/N=C/c1cc(Br)ccc1O	TLR9-MyD88 block 21 | TLR9-MyD88 conf inactive | BLA nonselective inactive | TLR9 CHO cytotox inactive
CC(=O)C1(C)N(O)C(C)(C)C(c2ccco2)=[N+]1[O-] (configuration not stated)	none
O=C(CSc1nc2ccccc2[nH]1)N1CCN(c2ccc(F)cc2)CC1	none
CCN(CC)c1ccc(C=NNc2ccc([N+](=O)[O-])cn2)cc1	TLR9-MyD88 block 22 (no result: TLR4 MyD88 comp, ANO1 block) | TLR9-MyD88 conf 38 | BLA nonselective inactive | TLR9 CHO cytotox inactive
Cc1nnc(Sc2cc(NCCO)c([N+](=O)[O-])c3nonc23)s1	TLR9-MyD88 block 21 (no result: ANO1 block) | TLR9-MyD88 conf 23 | BLA nonselective inactive | TLR9 CHO cytotox 98
O=S(=O)(Nc1nc2ccccc2nc1NCc1ccco1)c1ccc(Cl)cc1	none
COc1ccc(S(=O)(=O)N2CCC(NC(=O)C3CCCCC3)CC2)cc1	TLR9-MyD88 block 21 (no result: TLR4 MyD88 comp) | TLR9-MyD88 conf inactive | BLA nonselective inactive | TLR9 CHO cytotox inactive
O=C(CSc1nncs1)Nc1nccs1	TLR9-MyD88 block 26 (no result: TLR4 MyD88 comp) | TLR9-MyD88 conf inactive | BLA nonselective inactive | TLR9 CHO cytotox inactive
